Screens deposited in PubChem by several laboratories.
An excerpt weighted towards active compounds, which were near 2.1% of everything screened.
M18AAP inhibitor: PfM18AAP inhibitors, malaria aminopeptidase, primary screen, biochemical, QFRET, recombinant enzyme; AID 1822, 2009; M18 aspartyl aminopeptidase (Plasmodium falciparum 3D7); inhibition, % at 7.35 µM; 290,000 tested, 1.2% active; H-Glu-NHMec fluorogenic cleavage;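 active = inhibition above the campaign mean inhibition over all tested compounds plus 3 SD, cut at about 28% in these data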;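 note: 0% = plate median of test compound wells and 100% = 2 mM ZnCl2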
CTSL1 counter: Fasciola hepatica cathepsin L1 inhibitors, primary screen, counter-screen for PFM18AAP inhibitor project, biochemical, QFRET, fluorogenic peptide substrate; recombinant F. hepatica cathepsin L1, Z-Leu-Arg-MCA fluorescence; inhibition, % at 5.96 µM; 300,000 tested, 0.49% active;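 active = inhibition above the mean of all tested compounds plus 3 SD, set per screening campaign, cut at about 17% in these data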;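 note: 0% = plate median of test compound wells and 100% = 1 µM Z-Phe-Ala-diazomethylketone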
Calb FLC: C. albicans growth inhibition with fluconazole, primary screen, CaCi-2 strain, Alamar Blue fluorescence | growth inhibition, % (test concentration not listed) | C. albicans CaCi-2 (fluconazole-resistant clinical isolate) + fluconazole, 48 h | 300,000 tested, 0.57% active;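 active = growth inhibition above about 58% in most replicates, limit read from the data, passing the limit was not always enough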;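 note: all wells also contain fluconazole at 8 µg/ml as a sub-toxic cotreatment; 0% = median of DMSO wells and 100% = median of geldanamycin control wells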
Rin1-Abl PPI inh: inhibitors of Rin1-Abl protein binding, primary screen, biochemical, TR-FRET; Tyrosine-protein kinase ABL1 (Homo sapiens) + Ras and Rab interactor 1 (Homo sapiens), …; 360,000 tested, 0.4% active; AID 588664, 2011; inhibition, % at 7.35 µM; in the data active = inhibition above about 5%, passing the limit was not always enough
Target sequence (P00519 whole entry, looked up): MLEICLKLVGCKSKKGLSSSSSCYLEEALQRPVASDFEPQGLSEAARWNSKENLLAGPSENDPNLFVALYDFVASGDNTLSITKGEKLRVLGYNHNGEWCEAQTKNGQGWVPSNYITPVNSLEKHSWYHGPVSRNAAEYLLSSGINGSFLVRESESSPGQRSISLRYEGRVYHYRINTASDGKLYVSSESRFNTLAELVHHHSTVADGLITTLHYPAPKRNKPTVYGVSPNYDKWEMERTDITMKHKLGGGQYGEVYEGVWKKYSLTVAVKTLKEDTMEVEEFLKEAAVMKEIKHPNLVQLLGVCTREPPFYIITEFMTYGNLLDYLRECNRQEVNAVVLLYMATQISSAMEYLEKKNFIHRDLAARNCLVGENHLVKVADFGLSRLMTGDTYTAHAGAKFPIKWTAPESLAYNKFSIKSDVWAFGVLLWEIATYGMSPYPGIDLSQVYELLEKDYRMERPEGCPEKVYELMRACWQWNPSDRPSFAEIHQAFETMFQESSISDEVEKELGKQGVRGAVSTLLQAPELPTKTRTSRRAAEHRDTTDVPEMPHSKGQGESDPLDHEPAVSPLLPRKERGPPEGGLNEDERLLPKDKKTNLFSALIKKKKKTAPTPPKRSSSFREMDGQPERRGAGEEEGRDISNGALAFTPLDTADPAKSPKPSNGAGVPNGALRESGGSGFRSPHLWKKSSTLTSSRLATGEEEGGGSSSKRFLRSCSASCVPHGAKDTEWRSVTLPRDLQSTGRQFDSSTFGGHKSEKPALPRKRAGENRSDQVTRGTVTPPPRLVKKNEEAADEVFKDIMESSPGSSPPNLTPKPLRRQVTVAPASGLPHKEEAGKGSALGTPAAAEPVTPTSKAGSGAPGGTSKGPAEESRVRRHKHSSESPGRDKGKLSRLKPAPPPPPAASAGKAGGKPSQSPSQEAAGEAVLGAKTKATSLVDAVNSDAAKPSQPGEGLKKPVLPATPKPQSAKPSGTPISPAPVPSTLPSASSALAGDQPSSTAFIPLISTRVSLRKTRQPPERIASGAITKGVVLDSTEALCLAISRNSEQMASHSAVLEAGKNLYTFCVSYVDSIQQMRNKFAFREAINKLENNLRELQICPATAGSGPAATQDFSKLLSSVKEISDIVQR
Target sequence (Q13671 whole entry, looked up): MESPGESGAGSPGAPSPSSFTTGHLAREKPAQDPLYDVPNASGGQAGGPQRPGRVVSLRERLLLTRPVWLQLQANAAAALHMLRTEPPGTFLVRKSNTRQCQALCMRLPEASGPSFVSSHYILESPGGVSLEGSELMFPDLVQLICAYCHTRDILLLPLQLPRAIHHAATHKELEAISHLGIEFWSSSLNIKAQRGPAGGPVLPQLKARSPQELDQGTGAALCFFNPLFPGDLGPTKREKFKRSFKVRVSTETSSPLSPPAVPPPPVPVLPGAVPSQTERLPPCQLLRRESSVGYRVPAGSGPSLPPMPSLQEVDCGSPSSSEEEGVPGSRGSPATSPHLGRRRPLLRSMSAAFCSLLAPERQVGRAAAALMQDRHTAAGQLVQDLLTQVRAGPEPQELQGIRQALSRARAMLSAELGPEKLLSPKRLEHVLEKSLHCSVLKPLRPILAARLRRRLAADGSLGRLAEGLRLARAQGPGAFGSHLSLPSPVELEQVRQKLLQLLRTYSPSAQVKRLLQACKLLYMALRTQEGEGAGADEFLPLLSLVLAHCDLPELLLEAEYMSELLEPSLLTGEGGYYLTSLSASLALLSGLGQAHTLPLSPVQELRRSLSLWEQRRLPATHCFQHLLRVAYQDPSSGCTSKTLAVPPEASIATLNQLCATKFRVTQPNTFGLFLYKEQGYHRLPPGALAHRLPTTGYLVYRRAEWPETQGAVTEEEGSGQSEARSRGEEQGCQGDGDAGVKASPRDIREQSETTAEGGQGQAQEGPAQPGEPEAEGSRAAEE
Rin1-Abl confirm: Rin1-Abl binding inhibitor retest, confirmation, biochemical, TR-FRET. inhibition, % at 7.35 µM. AID 602124, 2011. 1,300 tested, 49% active. purified proteins. shares compounds with Rin1-Abl PPI inh
GFP quench: GFP fluorescence inhibitors and quenchers, artefact control for Rin1-Abl interaction inhibitor project, biochemical; shares compounds with Rin1-Abl PPI inh; 1,300 tested, 8.5% active; inhibitors/quenchers counterscreen; inhibition, % at 6.75 µM;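 note: ABL1-eGFP fusion protein alone without its partner RIN1-SBP; 0% = protein with vehicle and 100% = wells lacking protein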
GFP quench dose: GFP fluorescence inhibitors and quenchers, dose response, artefact control for Rin1-Abl interaction inhibitor project, biochemical | shares compounds with Rin1-Abl PPI inh | GFP fluorescence interference/quenching counterscreen | IC50, µM | 230 tested, under 10 active; call rule not given here;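 note: ABL1-eGFP fusion protein alone without its RIN1 binding partner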
* = called active by the depositor; x = no result given. Cut-off read from the data, not from the text of the source, unless noted: active = inhibition above about 6.5%; inactive = the rest.

SMILES	M18AAP inhibitor	CTSL1 counter	Calb FLC	Rin1-Abl PPI inh	Rin1-Abl confirm	GFP quench	others
O=C1CNC(=S)N1CCCc1ccccc1	-2	-2	-1	1	x	x
CC(=O)Nc1ccc(-c2ccnc3c2CC(C(=O)NCc2ccc(N4CCN(C)CC4)cc2)O3)cc1 (centres undefined)	x	x	x	14*	14*	-1
OC[C@H]1O[C@H](OCc2ccccc2)[C@H](O[C@@H]2OC[C@@H](O)[C@H](O)[C@H]2O)[C@@H](O)[C@@H]1O	x	-1	-6	0	x	x
Cc1ccc(S(=O)(=O)c2nnn3c2nc(N2CCOCC2)c2ccccc23)c(C)c1	-10	4	-6	46*	30*	0
COc1ccc2nc(SCC(=O)NC3CCCC3)c(C)cc2c1	2	3	-20	-1	x	x
CCn1c(N2CCN(CC(=O)c3c(C)n(C)c4ccccc34)CC2)nc2c1c(=O)[nH]c(=O)n2C	-1	7	-3	6.4*	-2	0
NC1=NC[C@H](Cc2ccc(O)cc2)N1CCCCC1CCCCC1	x	1	35	5	x	x
COc1cc(CNC2CCCC2)c(Br)cc1OC1CCCC1	-9	7	-22	4	x	x
NS(=O)(=O)c1ccc(N=Nc2c[nH]c(=O)c(O)c2)cc1	14	-1	x	18*	14*	24*
C[C@H](CO)N1C[C@H](C)[C@@H](CN(C)Cc2ccc(-c3ccccc3)cc2)Oc2c(NS(=O)(=O)c3ccc(F)cc3)cccc2C1=O	x	x	x	9.1*	9.2*	-1
COc1ccc(C(=O)CSC(=S)N2CCCCC2)cc1	x	x	x	1	x	x
O=c1c2ccccc2ncn1Cc1ccc(Cl)c(Cl)c1	-2	2	9	6.3*	1	-2
COc1ccc(N(C(=O)c2snc(C(N)=O)c2N)C(C(=O)NCc2ccccc2)c2ccc(F)cc2)c(OC)c1 (centres undefined)	4	1	22	9.9*	11*	-3
O=C(c1ccco1)N1CCN(C(=O)c2ccco2)CC1	x	x	x	3	x	x
O=C(C(Cl)Cl)N1CCN(Cc2ccc3c(c2)OCO3)CC1	3	-10	-15	6.9*	3	2
COc1ccc(C(=O)NNC(=O)C(=O)NCc2ccccc2)cc1	22	-2	22	-8	x	x
O=C(CN1C(=O)NC(c2ccc(F)cc2)C1=O)NC1CCCCC1 (centres undefined)	x	x	x	-1	x	x
CNC(=S)N(CCc1c(C)[nH]c2ccc(F)cc12)Cc1cccnc1	2	3	x	3	x	x
COc1cc2c(cc1OC)CN(CC(=O)Nc1cccc(C)c1)CC2	1	2	1	6.5*	2	0
Cc1cccc(N2CC(C(=O)Nc3ccc(S(=O)(=O)N4CCCCC4)cc3)CC2=O)c1C (centres undefined)	8	0	-4	13*	13*	0
CC1(C(=O)NC(=S)NNC(=O)c2ccncc2)CCCCC1	-3	0	-5	-4	x	x
O=C(c1ccccc1)N1CCN(c2ccc(NCc3ccc4c(c3)OCO4)cc2)CC1	-5	5	-22	12*	12*	-1
COc1c(O)cc2oc(-c3ccc(O)cc3)cc(=O)c2c1O	x	-7	26	-3	x	x
NC(=O)COC(=O)CCCSc1nc2ccccc2s1	-1	-18	-15	11*	11*	1
